The values below come from PubChem BioAssay (Tox21).

Experiment [1] can be described thus: qHTS assay to identify small molecule antagonists of the peroxisome proliferator-activated receptor delta (PPARd) signaling pathway - cell viability counter screen (AID 743213). Also: nearly all actives have a fitted effect of over 50% in size. Also: potency is read from the fitted curve at half-maximal effect. Summed up: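 CellTiter-Glo was added to PPARd-bla HEK293H wells following 17 h compound treatment in the presence of 300 nM L165041. Luminescence was recorded after 30 min at room temperature.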
For orientation: In qHTS, concentration-response curves come from the screen itself.

Experiment [2] deals with Vitamin D3 receptor (Homo sapiens) (UniProt P11473). The experiment is described as follows: qHTS assay to identify small molecule agonists of the vitamin D receptor (VDR) signaling pathway (AID 743222; calls by dose curve; also: % is scaled to controls: 0 for no effect and ±100 for the full control effect). The essentials:
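Beta-lactamase reporter readout (LiveBLAzer B/G FRET, 2 h RT) in VDR-bla cells after 16 h compound treatment at 37C, 5% CO2; cells pre-incubated 4 h before pin transfer of DMSO solutions.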

For experiment [3] the target is unchanged. The experiment can be described thus: qHTS assay to identify small molecule antagonists of the vitamin D receptor (VDR) signaling pathway (AID 743223; active = well fitted inhibition curve with a large enough effect in the signal ratio in the repeat runs, not every such curve was filed as active; the % refers to the signal ratio; also: % is scaled to controls: 0 for no effect and ±100 for the full control effect). The essentials: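 Agonist 1alpha,25-dihydroxyvitamin D3 (3 nM in well) was added with each compound to VDR-bla cells preincubated 4 h. Cells stood 16 h at 37C, then FRET substrate 2 h at room temperature; fluorescence intensity recorded.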

The nature of experiment [4]: qHTS assay to identify small molecule antagonists of the vitamin D receptor (VDR) signaling pathway - cell viability counter screen (AID 743225). Also: nearly all actives have a fitted effect of over 50% in size. Also: potency is read from the fitted curve at half-maximal effect. The essentials: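 Luminescent cell viability (CellTiter-Glo) in VDR-bla HEK 293T cells after 16 h compound exposure at 37C in the presence of 3 nM final 1-alpha,25-dihydroxy vitamin D3.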
Experiment [5] in a line: qHTS assay to identify small molecule agonists of the NFkB signaling pathway - cell viability counter screen (AID 1159515; calls by dose curve; also: nearly all actives have a fitted effect of over 55% in size; also: potency is read from the fitted curve at half-maximal effect). Summed up:
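ME-180 NFkB-bla cells, 2,000/well; overnight attach; compound 5 hr, 37 C/5% CO2; LiveBLAzer substrate 1.5 hr RT; then CellTiter-Glo in same wells, 30 min RT, luminescence read.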

Experiment [6] can be described thus: qHTS assay to identify small molecule antagonists of the retinoid-related orphan receptor gamma (ROR-gamma) signaling pathway - cell viability counter screen (AID 1159520). Also: nearly all actives have a fitted effect of over 50% in size. Also: potency is read from the fitted curve at half-maximal effect. Summed up: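 Cytotoxicity was read from cellular ATP (CellTiter-Glo luminescence) after 16 hr at 37 C with 1 uM doxycycline induction. The inducer was added 2 hr after compound transfer to Tet-on ROR gamma CHO cells.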

Experiment [7] deals with Nuclear receptor ROR-gamma (Homo sapiens) (UniProt P51449). The experiment is described as follows: qHTS assay to identify small molecule antagonists of the retinoid-related orphan receptor gamma (ROR-gamma) signaling pathway (AID 1159521; also: nearly all actives have a fitted effect of over 50% in size; also: potency is read from the fitted curve at half-maximal effect). The essentials:
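CHO cells expressing RORγ under a TET-on promoter, luciferase under RORE control. Dox 1 uM final, 16 h; compounds added 2 h prior. Luminescence decrease measured.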

Experiment [8] can be described thus: qHTS assay to identify small molecule agonists of the AP-1 signaling pathway - cell viability counter screen (AID 1159525; calls by dose curve; also: nearly all actives have a fitted effect of over 55% in size; also: potency is read from the fitted curve at half-maximal effect). Summed up:
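Intracellular ATP by Cell Titer Glo luminescence (30 min, RT) in the same ME-180 AP-1-bla wells after the 5 h compound exposure at 37 °C. Normalised to tetra n-octyl ammonium bromide and DMSO controls.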

The nature of experiment [9]: qHTS assay to identify small molecule agonists of the RXR signaling pathway - cell viability counter screen (AID 1159529). Also: nearly all actives have a fitted effect of over 50% in size. Also: potency is read from the fitted curve at half-maximal effect. Summed up: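 Same-well viability check after the LiveBLAzer FRET read: CellTiter-Glo added, luminescence measured after 30 min at room temperature. Reporter HEK 293T cells had been treated with compounds for 16 hr following a 5 hr preincubation.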

Experiment [10] addresses Peroxisome proliferator-activated receptor delta (Homo sapiens) (UniProt Q03181). The experiment is described as follows: qHTS assay to identify small molecule antagonists of the peroxisome proliferator-activated receptor delta (PPARd) signaling pathway (AID 743215; active = well fitted inhibition curve with a large enough effect in the signal ratio in the repeat runs, not every such curve was filed as active; the % refers to the signal ratio;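 also: cells stimulated with agonist L165041 at 300 nM final during compound exposure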; also: potency is read from the fitted curve at half-maximal effect). The essentials: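 HEK293H GeneBLAzer PPARd UAS-bla reporter cells; cpd + L165041 300 nM final, 17 h 37 C; LiveBLAzer B/G FRET substrate 2 h RT; fluorescence intensity read-out. Antagonist mode.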

In experiment [11] the target is Bile acid receptor (Homo sapiens) (UniProt Q96RI1). The experiment is described as follows: qHTS assay to identify small molecule antagonists of the farnesoid-X-receptor (FXR) signaling pathway (AID 743217; active = well fitted inhibition curve with a large enough effect in the signal ratio in the repeat runs, not every such curve was filed as active; the % refers to the signal ratio; also: potency is read from the fitted curve at half-maximal effect). The essentials: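 Read-out: beta-lactamase FRET fluorescence (LiveBLAzer B/G substrate, 2 h, room temperature) in GeneBLAzer FXR-UAS-bla HEK 293T cells. Compounds were co-dosed with 50 uM chenodeoxycholic acid (final) and incubated 16 h at 37 °C.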

Experiment [12] is described as follows: qHTS assay to identify small molecule agonists of the farnesoid-X-receptor (FXR) signaling pathway - cell viability counter screen (AID 743218). Also: nearly all actives have a fitted effect of over 45% in size. Also: potency is read from the fitted curve at half-maximal effect. Summed up:
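Luminescence from CellTiter-Glo, read after 30 min at RT, reports viability of GeneBLAzer FXR-UAS-bla HEK 293T cells treated 16 h with compounds in the wells used for the beta-lactamase reporter.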

A short description of experiment [13]: qHTS assay to identify small molecule antagonists of the farnesoid-X-receptor (FXR) signaling pathway - cell viability counter screen (AID 743221; active = well fitted cell-killing curve with a large enough effect in the repeat runs, not every such curve was filed as active; also: nearly all actives have a fitted effect of over 50% in size; also: potency is read from the fitted curve at half-maximal effect). The essentials: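 In GeneBLAzer FXR-UAS-bla HEK 293T cells stimulated with 50 uM chenodeoxycholic acid (final), compounds acted for 16 h at 37 C. Viability was assessed afterwards by CellTiter-Glo luminescence.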

In experiment [14] the target is Peroxisome proliferator-activated receptor delta (Homo sapiens) (UniProt Q03181). The experiment can be described thus: qHTS assay to identify small molecule agonists of the peroxisome proliferator-activated receptor delta (PPARd) signaling pathway (AID 743212; calls by dose curve; also: % is scaled to controls: 0 for no effect and ±100 for the full control effect). Summed up:
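Beta-lactamase reporter readout: a ratiometric FRET signal from the LiveBLAzer substrate after 2 h at room temperature. Compound exposure at 37 °C in PPARδ-bla HEK293H cells driven by an upstream activator sequence.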

For experiment [15], the target named is Bile acid receptor (Homo sapiens) (UniProt Q96RI1). The experiment is described as follows: qHTS assay to identify small molecule agonists of the farnesoid-X-receptor (FXR) signaling pathway (AID 743220; active = well fitted activation curve with a large enough effect in the signal ratio in the repeat runs, not every such curve was filed as active; the % refers to the signal ratio; also: potency is read from the fitted curve at half-maximal effect). Summed up: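 FXR-UAS-bla HEK 293T cells carrying a UAS-driven beta-lactamase reporter were plated for 5 h at 37C/5% CO2, then exposed to DMSO-dissolved Tox21 10K compounds for 16 h at 37C. A LiveBLAzer B/G FRET substrate was loaded for 2 h at room temperature before fluorescence reading.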

A short description of experiment [16]: qHTS assay to identify small molecule agonists of the vitamin D receptor (VDR) signaling pathway - cell viability counter screen (AID 743224). Also: nearly all actives have a fitted effect of over 50% in size. Also: potency is read from the fitted curve at half-maximal effect. Summed up:
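Cytotoxicity counter screen: VDR-bla cells, 16 h compound exposure at 37C, 5% CO2; CellTiter-Glo luminescence, 30 min RT, same wells as bla read.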

Experiment [17] in a line: qHTS assay to identify small molecule agonists of the AP-1 signaling pathway (AID 1159526; calls by dose curve; also: % is scaled to controls: 0 for no effect and ±100 for the full control effect).
The target of experiment [18] is Retinoic acid receptor RXR-alpha (Homo sapiens) (UniProt P19793). The experiment can be described thus: qHTS assay to identify small molecule agonists of the RXR signaling pathway (AID 1159527; calls by dose curve; also: nearly all actives have a fitted effect of over 35% in size; also: potency is read from the fitted curve at half-maximal effect). Summed up:
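Beta-lactamase reporter assay, agonist format. Engineered HEK 293T line, charcoal-stripped FBS at 2%, overnight (16 hr) exposure, fluorescence at 460 and 530 nm after 405 nm excitation.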

Structures are written as SMILES. Values joined by “and” are separate entries in the source; they are usually repeats but may differ in a detail not shown here. Identical values can stand only once. Records with an inconclusive call do not appear. The source holds several records for some structures; these can differ, active in one and inactive in another. Active and inactive are the calls of the source. Unless noted, calls follow the shape of the dose curve; as a rule, active = well fitted curve in the direction sought with a large enough effect in the repeat runs; inconclusive = weak or mixed curves; inactive = no such curve, though single readings can be large; an effect the other way counts as inactive or inconclusive.

Sequence of Bile acid receptor (Homo sapiens) (Q96RI1 whole entry, looked up): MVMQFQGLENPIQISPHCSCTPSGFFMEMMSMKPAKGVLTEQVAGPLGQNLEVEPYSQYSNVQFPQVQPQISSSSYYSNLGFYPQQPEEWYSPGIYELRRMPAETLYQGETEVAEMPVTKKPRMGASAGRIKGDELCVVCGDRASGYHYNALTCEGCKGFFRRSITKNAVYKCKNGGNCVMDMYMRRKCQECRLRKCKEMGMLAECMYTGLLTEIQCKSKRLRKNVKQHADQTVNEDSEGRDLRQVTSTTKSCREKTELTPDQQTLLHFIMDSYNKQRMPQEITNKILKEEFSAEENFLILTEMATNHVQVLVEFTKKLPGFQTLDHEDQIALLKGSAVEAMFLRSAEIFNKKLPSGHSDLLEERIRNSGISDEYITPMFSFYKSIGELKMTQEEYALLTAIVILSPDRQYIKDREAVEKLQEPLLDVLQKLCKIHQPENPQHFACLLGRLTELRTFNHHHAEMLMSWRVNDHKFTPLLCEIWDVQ
Sequence of Vitamin D3 receptor (Homo sapiens) (P11473 whole entry, looked up): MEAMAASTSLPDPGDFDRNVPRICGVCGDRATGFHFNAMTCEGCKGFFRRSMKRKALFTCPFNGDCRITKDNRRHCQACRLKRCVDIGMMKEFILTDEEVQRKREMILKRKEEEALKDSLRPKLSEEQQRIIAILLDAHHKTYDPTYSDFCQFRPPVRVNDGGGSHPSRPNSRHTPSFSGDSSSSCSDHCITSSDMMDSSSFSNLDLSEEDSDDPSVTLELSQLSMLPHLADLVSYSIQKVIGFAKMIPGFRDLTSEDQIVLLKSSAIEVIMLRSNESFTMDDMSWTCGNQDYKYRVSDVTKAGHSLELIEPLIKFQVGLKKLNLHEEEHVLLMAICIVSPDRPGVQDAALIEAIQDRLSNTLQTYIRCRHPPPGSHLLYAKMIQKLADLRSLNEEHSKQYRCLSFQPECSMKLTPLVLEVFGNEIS
Sequence of Peroxisome proliferator-activated receptor delta (Homo sapiens) (Q03181 whole entry, looked up): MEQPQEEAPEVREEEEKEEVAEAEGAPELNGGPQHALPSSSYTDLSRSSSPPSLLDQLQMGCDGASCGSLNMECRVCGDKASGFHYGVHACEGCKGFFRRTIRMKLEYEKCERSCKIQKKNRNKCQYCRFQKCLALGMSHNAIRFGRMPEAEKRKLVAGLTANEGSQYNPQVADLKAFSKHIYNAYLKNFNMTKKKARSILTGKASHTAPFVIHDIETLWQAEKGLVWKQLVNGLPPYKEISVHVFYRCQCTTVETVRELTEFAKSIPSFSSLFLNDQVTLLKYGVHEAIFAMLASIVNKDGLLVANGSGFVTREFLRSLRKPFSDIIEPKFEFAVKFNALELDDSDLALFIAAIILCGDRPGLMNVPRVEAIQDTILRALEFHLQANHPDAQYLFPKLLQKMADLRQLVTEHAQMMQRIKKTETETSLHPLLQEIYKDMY
Sequence of Retinoic acid receptor RXR-alpha (Homo sapiens) (P19793 whole entry, looked up): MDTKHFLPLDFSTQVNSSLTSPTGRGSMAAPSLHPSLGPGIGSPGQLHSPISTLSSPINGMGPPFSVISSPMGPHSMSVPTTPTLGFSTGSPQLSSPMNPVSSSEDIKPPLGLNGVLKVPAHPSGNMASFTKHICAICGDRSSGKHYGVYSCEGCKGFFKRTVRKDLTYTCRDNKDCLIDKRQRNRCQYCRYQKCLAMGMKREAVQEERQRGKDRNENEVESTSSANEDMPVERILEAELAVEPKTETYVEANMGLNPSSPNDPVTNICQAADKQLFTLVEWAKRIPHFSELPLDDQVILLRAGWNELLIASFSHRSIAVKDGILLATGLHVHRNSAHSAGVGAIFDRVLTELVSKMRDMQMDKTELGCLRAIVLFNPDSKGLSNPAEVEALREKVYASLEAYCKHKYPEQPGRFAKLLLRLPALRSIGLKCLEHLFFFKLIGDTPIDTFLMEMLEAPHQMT

As for `Clc1ccccc1C(c1ccccc1)(c1ccccc1)n1ccnc1`, the Potency result in experiment [1], in experiment [2], in experiment [3], in experiment [4] and in experiment [5] was “inactive” throughout. The Potency is 24.3 µM (active) and inactive in experiment [6]; 2.73 µM (active) and 7.5 µM (active) in experiment [7]; 21.9 µM (active) and inactive in experiment [8]; 21.9 µM (active) in [9].
Take `CC1=C(C(=O)OC(C)C)C(c2cccc([N+](=O)[O-])c2)C(C(=O)OC2CN(C(c3ccccc3)c3ccccc3)C2)=C(N)N1` (stereo unspecified): the Potency result in [10] was “inactive”. Moreover, the Potency in experiment [11] was 29.8 µM (active); in experiment [12], 13.3 µM (active); in experiment [13] it was 26.6 µM (active); in experiment [4], 16.9 µM (active); in experiment [5], 10.7 µM (active); in experiment [6], 26.6 µM (active). Also, the Potency was 21.1 µM (active) in experiment [7], 15.1 µM (active) in experiment [8] and 13.4 µM (active) in [9].
For the compound `Oc1ccc2cc(SSc3ccc4cc(O)ccc4c3)ccc2c1`, the Potency result in experiment [14], in [11], in [15], in [13], in experiment [16] and in experiment [5] was “inactive” in each case. Besides, in experiment [8], the Potency entry was “inactive”. The Potency in experiment [10] is 17.4 µM (active); in experiment [6] it was 48.6 µM (active); in experiment [7] it was 48.6 µM (active).
With `Cc1cc(C2CCCCC2)n(O)c(=O)c1`, the Potency is 9.44 µM (active) in experiment [1], 18.8 µM (active) in [16], 5.35 µM (active) in [5] and 23.7 µM (active) in [7]. Moreover, the Potency result in experiment [8] is “inactive”.
With `O=C1C=CC(=O)N1`, the Potency in experiment [1] is 44.8 µM (active); in [16], 12.6 µM (active); in [6], 12.5 µM (active); in experiment [7] it was 5.59 µM (active); in experiment [9], 22.5 µM (active). For the same compound, the Potency result in experiment [15], in [2] and in [5] was “inactive” throughout.
Take `CC1(C)CCC(C)(C)c2cc(C(=O)Nc3ccc(C(=O)O)cc3)ccc21`: the Potency result in experiment [14], in experiment [10], in [11], in experiment [13], in experiment [5] and in experiment [8] was “inactive” throughout. The Potency entry in experiment [17] and in experiment [9] was “inactive” in each case. Further, the Potency was 43.6 µM (active) in [15], 61.1 µM (active) in experiment [7] and 4.36 µM (active) in [18].
For the compound `CN(C)c1ccc(SC#N)cc1`, the Potency result in experiment [1], in experiment [11], in [13], in experiment [2], in experiment [16] and in experiment [6] was “inactive” throughout. For the same compound, the Potency entry in [8] is “inactive”. Besides, the Potency in [5] is 17.4 µM (active).
As to `C/C(=C(/OCCOc1ccc(Cl)cc1)c1ccc(Cl)cc1Cl)n1ccnc1`, the Potency entry in experiment [14], in experiment [1], in experiment [13], in [2], in [4] and in experiment [5] was “inactive” throughout. Further, the Potency result in experiment [6], in [8], in [18] and in experiment [9] was “inactive” each time.
With `CCCCCCCCS(=O)C(C)Cc1ccc2c(c1)OCO2` (stereo unspecified), the Potency result in [15], in experiment [5], in [6], in experiment [7] and in experiment [8] was “inactive” throughout. Moreover, the figures for the Potency in experiment [16] and in experiment [4] were 50 µM (active) and 44.5 µM (active), respectively.
Consider `O=CC=C(c1ccccc1)c1ccccc1`, for which the Potency entry in [14], in experiment [11], in experiment [5] and in experiment [8] was “inactive” each time. For the same compound, the Potency in [7] is 61.6 µM (active).
Take `O=C(Nc1ccc(Oc2ccc(Cl)cc2)c(Cl)c1)c1cc(I)cc(I)c1O`: the Potency entry in experiment [15], in [2], in experiment [5] and in experiment [8] was “inactive” in each case. Besides, the figures for the Potency in [16] and in experiment [7] were 18.8 µM (active) and 23.7 µM (active), respectively.
As to `CCN1/C(=C/C=C/c2sc3ccccc3[n+]2CC)Sc2ccccc21`, the Potency entry in [15], in experiment [4] and in [5] was “inactive” throughout. Further, the Potency is 4.61 µM (active) in experiment [16], 11.6 µM (active) in [6] and 2.31 µM (active) in experiment [7]. Moreover, the viability change, negative = cytotoxic in [8] was -11.9% [at 15.8 µM] (inactive).
In the case of `Nc1cc(C(F)(F)F)ccc1S`, the Potency entry in experiment [12], in experiment [13], in experiment [2], in [16], in [4] and in [5] was “inactive” in each case. Besides, the Potency entry in experiment [8] is “inactive”. Besides, the figures for the Potency in experiment [7] and in experiment [9] were 26.6 µM (active) and 8.49 µM (active), respectively.
For the compound `CC(=O)N1CCN(c2ccc(OC[C@H]3CO[C@](Cn4ccnc4)(c4ccc(Cl)cc4Cl)O3)cc2)CC1`, the Potency in experiment [1] is 27.5 µM (active); in experiment [11], 43.6 µM (active); in experiment [12], 49 µM (active); in experiment [13], 54.9 µM (active); in experiment [16], 21.9 µM (active); in experiment [4], 38.9 µM (active). The Potency in [5] was 61.6 µM (active); in experiment [7], 9.69 µM (active); in [8], 49 µM (active); in experiment [9], 17.4 µM (active).
As for `N#CSc1ccc(N)c([N+](=O)[O-])c1`, the values for the Potency in experiment [1], in [16] and in experiment [7] were 49.3 µM (active), 55.3 µM (active) and 48.9 µM (active), respectively. The Potency result in experiment [15], in experiment [5] and in [8] was “inactive” throughout.
On to `OCc1c[nH]c2ccccc12`, for which the Potency result in [13], in experiment [5], in [6], in [7] and in experiment [8] was “inactive” throughout.
